An excerpt weighted towards active compounds, which were near 6.5% of everything screened.
Lassa entry inh: Lassa virus entry inhibition; Lassa virus pseudotype entry inhibition, cell reporter; Potency, µM (series often up to 37.9 µM), for the others: top-dose activity change, negative = inhibition, actives largely listed as inhibitors; 300,000 tested, 1.2% active; calls by dose curve; tested in HEK293 cells; further: potency means the concentration at half of the fitted maximal effect; nearly all actives have a fitted effect of over 50% in size
HCMV antiviral: blocks human cytomegalovirus replication; HFF cells, HCMV-luciferase reporter, 72 h; active compounds read low; activity change, negative = inhibition, % at 57.5 µM; 410,000 tested, 4.5% active; in the data active means activity change below about -60%; inconclusive means no clear call, values can overlap the other calls; inactive means above about -39%
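Cell-based, HFFs, 1000 cells/well, 16 h 37C; cpds in DMSO + HCMV-luc, MOI 1 PFU/cell; 72 h 37C; OneGlo luminescence after 5 min RT; norm. to buffer vs Salinomycin 10uM.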
Vaccinia mCherry: inhibitors of vaccinia virus infection (mCherry reporter signal); 310,000 tested, 0.63% active; Vaccinia virus mCherry reporter infection, fluorescence; Potency, µM (top dose mostly 36.5 µM), inactives show at the top dose activity change, negative = inhibition, actives largely listed as inhibitors; calls by dose curve; tested in A549 cells; further: potency means the concentration at half of the fitted maximal effect; nearly all actives have a fitted effect of over 35% in size
Marburg entry inh: blocks Marburg virus binding to or entry into cells; Marburg virus pseudotyped entry inhibition, cell reporter; Potency, µM (doses to about 37.8 µM), for the others: at the top dose activity change, negative = inhibition, most hits filed as inhibitors; 300,000 tested, 1.8% active; calls by dose curve; tested in HEK293 cells; further: potency means the concentration at half of the fitted maximal effect
VACV Venus inh: inhibitors of vaccinia virus (Venus reporter); 330,000 tested, 0.46% active; Vaccinia virus Venus reporter expression, fluorescence; Potency, µM (doses to about 36.5 µM), for inactives: at the top dose activity change, negative = inhibition, usual class: inhibitors; calls by dose curve; tested in A549 cells; further: potency means the concentration at half of the fitted maximal effect; nearly all actives have a fitted effect of over 30% in size
FMDV antiviral: antivirals against foot and mouth disease virus; FMDV antiviral cell-based qHTS; Potency, µM (highest dose often 57.9 µM), for inactives: top-dose activity change, negative = inhibition, usual class: inhibitors; 410,000 tested, 1.2% active; calls by dose curve; tested in HEK293T cells; further: read-out not given here; potency means the concentration at half of the fitted maximal effect; nearly all actives have a fitted effect of over 45% in size
Numbers without * were called inactive; [ ] = another dose, or the depositor's remark. On the % scale 0 is the no-effect control and ±100 the full control effect.

What do the screens show for `CCN(CC)c1ccc(/C=N/NC(=S)NCc2ccc(OC)cc2)cc1`?
Lassa entry inh: 3.66µM*; HCMV antiviral: 15.6; Vaccinia mCherry: -22.7%; Marburg entry inh: inconclusive; VACV Venus inh: -4.7%; FMDV antiviral: -5.6%

Results for O=c1cc(-c2ccccc2F)[nH]c2cc3c(cc12)OCO3 ?
Lassa entry inh: 9.0%; Marburg entry inh: 15.6%

Results for CC1(C)CC2CC(C)(CN2C(=O)COC(=O)c2ccccc2C(F)(F)F)C1 (stereo not given) ?
HCMV antiviral: active; FMDV antiviral: -5.9%

Results for CCCCN(CC)CCCNC(=O)c1cc2c(=O)n(CC)c3ccccc3c2s1 ?
Lassa entry inh: -2.5%; HCMV antiviral: 169.3; Vaccinia mCherry: -10.1%; Marburg entry inh: 11.2µM*; VACV Venus inh: inconclusive; FMDV antiviral: -7.4%

Results for COc1ccc(CNC(=O)CSc2nnc3c(n2)[nH]c2ccc(OC)cc23)cc1 ?
HCMV antiviral: 16.6; Vaccinia mCherry: 8.6%; Marburg entry inh: inconclusive; VACV Venus inh: -0.7%; FMDV antiviral: 11.3%

What do the screens show for `CCOc1ccc(S(=O)(=O)Nc2cc(SCC(=O)O)c(O)c3ccccc23)cc1`?
HCMV antiviral: 8.9; FMDV antiviral: inconclusive

Results for CCc1ccc(/C=N/NC(=O)c2cc(-c3ccccc3OC)nc3ccccc23)s1 ?
Lassa entry inh: inconclusive; HCMV antiviral: 44.0; Vaccinia mCherry: -17.1%; Marburg entry inh: inconclusive; VACV Venus inh: -8.2%; FMDV antiviral: -10.4%

Results for CCc1ccc(Nc2n[n+](-c3ccccc3)c(-c3ccc(N(CC)CC)cc3)s2)cc1 ?
HCMV antiviral: -93.1*; Vaccinia mCherry: inconclusive; VACV Venus inh: 11.2µM*; FMDV antiviral: inconclusive

Results for CC[n+]1c(/C=C/c2ccc(N(C)C)cc2)ccc2ccccc21 ?
Lassa entry inh: 9.2µM*; Vaccinia mCherry: 301.3%; Marburg entry inh: 1.64µM*; VACV Venus inh: 391.6%; FMDV antiviral: 6.31µM*

Results for NC(=O)NN=C1CCC(O)CC1CC(=O)O (stereo not given) ?
HCMV antiviral: -21.7

Results for COc1ccc(-c2oc3ncn(CCN4CCOCC4)c(=N)c3c2-c2ccc(OC)cc2)cc1 ?
Lassa entry inh: inconclusive; HCMV antiviral: inconclusive; Marburg entry inh: 16.4µM*; FMDV antiviral: inconclusive

Results for COc1cc(C(=O)OCC(=O)Nc2ccc(SC(F)F)cc2)cc(OC)c1OC ?
Lassa entry inh: 0.0%; HCMV antiviral: 14.3; Vaccinia mCherry: -7.3%; Marburg entry inh: inconclusive; VACV Venus inh: -22.3%; FMDV antiviral: 35.5µM*

Results for Cc1ccc2[nH]ccc(=O)c2c1 ?
Lassa entry inh: -23.1%; HCMV antiviral: 6.3; Vaccinia mCherry: -11.6%; Marburg entry inh: -25.9%; VACV Venus inh: -4.9%; FMDV antiviral: -11.4%

What do the screens show for `CC(=O)N1CCc2c(sc3c2c(=O)n(-c2ccccc2C)c(=O)n3CC(=O)c2ccccc2)C1`?
HCMV antiviral: 5.3; Vaccinia mCherry: -2.3%; Marburg entry inh: 11.2%[46.1 µM]; VACV Venus inh: -7.4%; FMDV antiviral: 0.0%

Results for CCOc1ccc(CCNC(=O)CCCc2nnc3n(C)c(=O)c4sccc4n23)cc1OCC ?
Lassa entry inh: 13.0%[46.1 µM]; HCMV antiviral: 15.0; Vaccinia mCherry: -5.7%; Marburg entry inh: -14.6%[46.1 µM]; VACV Venus inh: 0.9%; FMDV antiviral: -8.4%

Results for COc1ccc(OCC(O)Cn2c(=N)n(CCN3CCCCC3)c3ccccc32)cc1 (stereo not given) ?
Lassa entry inh: inconclusive; HCMV antiviral: -7.5; Vaccinia mCherry: -26.8%; Marburg entry inh: inconclusive; VACV Venus inh: -20.0%; FMDV antiviral: -27.1%

How did O=C(Cc1cc(=O)[nH][nH]1)N/N=C/c1cccc2ccccc12 do in these assays?
HCMV antiviral: -89.6*; FMDV antiviral: 7.3%

What do the screens show for `O=C(O)c1cccc(-c2csc(C(O)c3cccc(Cl)c3)n2)c1` (stereo not given)?
HCMV antiviral: 46.7; Vaccinia mCherry: inactive; VACV Venus inh: 0.2%; FMDV antiviral: 46.8%

What do the screens show for `O=C(N/N=C/c1cccc2nccnc12)c1ccccc1O`?
HCMV antiviral: 10.5; Vaccinia mCherry: -11.8%; VACV Venus inh: -9.2%; FMDV antiviral: 1.5%

Results for O=c1cccccc1NCc1ccccc1 ?
Lassa entry inh: 25.9%; HCMV antiviral: -32.9; Marburg entry inh: 9.9%; FMDV antiviral: 47.4%

Results for COc1ccc2[nH]c3nc(SCc4nnc(-c5ccccc5)o4)nnc3c2c1 ?
Lassa entry inh: inconclusive; HCMV antiviral: -94.3*; Marburg entry inh: -25.1%; FMDV antiviral: -13.3%
